Results published in PubChem BioAssay (NCI).
The panel holds about 79,000 compounds, 15% with a hit somewhere; the sample as a whole holds those more often. The source made the active and inactive calls. Rule as the data show it: active = growth inhibition above about 70%; inactive = the rest.

Assay: NCI Yeast Anticancer Drug Screen. Data for the CLN2oe strain (AID 163);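 also: 0% = growth of vehicle-only control cultures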
Conditions: S. cerevisiae CLN2oe strain, at 33.0 µM, hits give high values
Procedure, shortened: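 Read-out: yeast growth inhibition, expressed relative to vehicle-only controls. The strain bears an engineered cell-cycle alteration.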

Question: For `COc1ccc(/C=C2\CCc3ccccc3C2=O)cc1OC`, which growth inhibition is on record?
Answer: 37% (inactive)

Question: Which growth inhibition does the source give for `O=Cc1ccccc1B(O)O` here?
Answer: 98% (active)

Question: Which growth inhibition does the source give for `CC(=O)CC[N+](C)(C)C` here?
Answer: 31% (inactive)

Question: Which growth inhibition does the source give for `O=C(O)[C@H]1[C@@H](C2CCCCC2)O[C@@H](C2CCCCC2)O[C@H]1C(F)(F)F` here?
Answer: -8% (inactive)

Question: Which growth inhibition does the source give for `CN(NC(=O)/C(=C/C=C/c1ccccc1)NC(=O)c1ccccc1)C1=C(Cl)C(=O)[N+](c2ccccc2)=CC1` here?
Answer: 40% (inactive)

Question: For `CCCCOc1ccc(Nc2c3ccccc3nc3ccccc23)cc1`, which growth inhibition is on record?
Answer: 98% (active)

Question: For `N#C/C(=C1C=C/C(=N\O)C(Cl)=C\1)c1ccccc1`, which growth inhibition is on record?
Answer: 15% (inactive)

Question: With `COc1ccc(C(=O)OCCc2ccccc2)cc1` as the compound, how does the growth inhibition read?
Answer: -7% (inactive)

Question: For `Cc1c2ccncc2c(C)c2c1oc1ccccc12`, which growth inhibition is on record?
Answer: 89% (active)

Question: For `CCCC#CCOC(=O)c1cc([N+](=O)[O-])cc([N+](=O)[O-])c1`, which growth inhibition is on record?
Answer: 99% (active)

Question: With `Nc1nc(Nc2ccccc2)nc(Nc2ccccc2)n1` as the compound, how does the growth inhibition read?
Answer: -3% (inactive)

Question: For `COc1ccc(/C=C2\S/C(=N/Nc3nc(-c4ccccc4)cs3)NC2=O)cc1OC`, which growth inhibition is on record?
Answer: 98% (active)

Question: Which growth inhibition does the source give for `CC(O)CN1C(=O)c2cccc3cc([N+](=O)[O-])cc(c23)C1=O` (centres undefined) here?
Answer: -5% (inactive)

Question: Which growth inhibition does the source give for `Cn1c(COc2ccc(/C=N/NC(=O)CCC(=O)N/N=C/c3ccc(OCc4c[n+]5ccccc5n4C)cc3)cc2)c[n+]2ccccc12` here?
Answer: -5% (inactive)

Question: Which growth inhibition does the source give for `COC1=C(N=[N+]=[N-])C(=O)c2ncccc2C1=O` here?
Answer: 69% (inactive)

Question: For `CCN(CC)c1ccc(N=Nc2cc(S(=O)(=O)O)ccc2O)c(O)c1`, which growth inhibition is on record?
Answer: 9% (inactive)

Question: For `O=C1C(C(O)(C(F)(F)F)C(F)(F)F)CCC1C(O)(C(F)(F)F)C(F)(F)F` (centres undefined), which growth inhibition is on record?
Answer: 27% (inactive)

Question: For `CN(C)CCNC(=O)c1cccc2nc3c(ccc4ccccc43)nc12`, which growth inhibition is on record?
Answer: 18% (inactive)

Question: Which growth inhibition does the source give for `O=S(=O)(CCC[C@H]1[C@@H](CCOCc2ccccc2)C2CCCN1O2)c1ccccc1` (some centres undefined) here?
Answer: 16% (inactive)

Question: With `CCC(C)/C(C)=N/NC(N)=O` (centres undefined) as the compound, how does the growth inhibition read?
Answer: -6% (inactive)

Question: Which growth inhibition does the source give for `Nc1c([N+](=O)[O-])cc2c3c(cccc13)CC2` here?
Answer: 20% (inactive)

Question: For `CC1=Cc2ccc(C)cc2C(=O)C1=O`, which growth inhibition is on record?
Answer: 18% (inactive)

Question: With `C=Cc1c(C)c(O)cc2c1-c1ccc(O)c(C)c1CC2` as the compound, how does the growth inhibition read?
Answer: 98% (active)

Question: For `C[n+]1c(-c2ccc(NC(=O)c3ccc(C(=O)Nc4ccc(-c5cn6ccccc6[n+]5C)cc4)cc3)cc2)cn2ccccc21`, which growth inhibition is on record?
Answer: 66% (inactive)

Question: With `CNC(=O)OCc1c(COC(=O)NC)c(C)n(-c2ccc(Cl)c(Cl)c2)c1C` as the compound, how does the growth inhibition read?
Answer: 46% (inactive)

Question: Which growth inhibition does the source give for `[O-]c1c2cc(-[n+]3c(-c4ccccc4)cc(-c4ccccc4)cc3-c3ccccc3)cc1COCCOCCOCCOCCOC2` here?
Answer: -6% (inactive)

Question: With `C[Si](C)(C)Cc1ccccc1C(=O)O` as the compound, how does the growth inhibition read?
Answer: 20% (inactive)

Same assay, conditions: S. cerevisiae CLN2oe strain, at 100.0 µM, hits give high values

Question: With `COc1ccc(/C=C2\CCc3ccccc3C2=O)cc1OC` as the compound, how does the growth inhibition read?
Answer: 92% (active)

Question: With `O=Cc1ccccc1B(O)O` as the compound, how does the growth inhibition read?
Answer: 99% (active)

Question: With `CC(=O)CC[N+](C)(C)C` as the compound, how does the growth inhibition read?
Answer: 36% (inactive)

Question: Which growth inhibition does the source give for `O=C(O)[C@H]1[C@@H](C2CCCCC2)O[C@@H](C2CCCCC2)O[C@H]1C(F)(F)F` here?
Answer: 4% (inactive)

Question: Which growth inhibition does the source give for `CN(NC(=O)/C(=C/C=C/c1ccccc1)NC(=O)c1ccccc1)C1=C(Cl)C(=O)[N+](c2ccccc2)=CC1` here?
Answer: 44% (inactive)

Question: With `CCCCOc1ccc(Nc2c3ccccc3nc3ccccc23)cc1` as the compound, how does the growth inhibition read?
Answer: 76% (active)

Question: With `N#C/C(=C1C=C/C(=N\O)C(Cl)=C\1)c1ccccc1` as the compound, how does the growth inhibition read?
Answer: 13% (inactive)

Question: For `COc1ccc(C(=O)OCCc2ccccc2)cc1`, which growth inhibition is on record?
Answer: -6% (inactive)

Question: With `Cc1c2ccncc2c(C)c2c1oc1ccccc12` as the compound, how does the growth inhibition read?
Answer: 97% (active)

Question: For `CCCC#CCOC(=O)c1cc([N+](=O)[O-])cc([N+](=O)[O-])c1`, which growth inhibition is on record?
Answer: 99% (active)

Question: For `Nc1nc(Nc2ccccc2)nc(Nc2ccccc2)n1`, which growth inhibition is on record?
Answer: 87% (active)

Question: With `COc1ccc(/C=C2\S/C(=N/Nc3nc(-c4ccccc4)cs3)NC2=O)cc1OC` as the compound, how does the growth inhibition read?
Answer: 97% (active)

Question: Which growth inhibition does the source give for `CC(O)CN1C(=O)c2cccc3cc([N+](=O)[O-])cc(c23)C1=O` (centres undefined) here?
Answer: -5% (inactive)

Question: With `Cn1c(COc2ccc(/C=N/NC(=O)CCC(=O)N/N=C/c3ccc(OCc4c[n+]5ccccc5n4C)cc3)cc2)c[n+]2ccccc12` as the compound, how does the growth inhibition read?
Answer: 76% (active)

Question: For `COC1=C(N=[N+]=[N-])C(=O)c2ncccc2C1=O`, which growth inhibition is on record?
Answer: 95% (active)

Question: For `CCN(CC)c1ccc(N=Nc2cc(S(=O)(=O)O)ccc2O)c(O)c1`, which growth inhibition is on record?
Answer: 10% (inactive)

Question: For `O=C1C(C(O)(C(F)(F)F)C(F)(F)F)CCC1C(O)(C(F)(F)F)C(F)(F)F` (centres undefined), which growth inhibition is on record?
Answer: 42% (inactive)

Question: With `CN(C)CCNC(=O)c1cccc2nc3c(ccc4ccccc43)nc12` as the compound, how does the growth inhibition read?
Answer: 72% (active)

Question: With `O=S(=O)(CCC[C@H]1[C@@H](CCOCc2ccccc2)C2CCCN1O2)c1ccccc1` (some centres undefined) as the compound, how does the growth inhibition read?
Answer: 37% (inactive)

Question: For `CCC(C)/C(C)=N/NC(N)=O` (centres undefined), which growth inhibition is on record?
Answer: -5% (inactive)

Question: With `Nc1c([N+](=O)[O-])cc2c3c(cccc13)CC2` as the compound, how does the growth inhibition read?
Answer: 26% (inactive)

Question: For `CC1=Cc2ccc(C)cc2C(=O)C1=O`, which growth inhibition is on record?
Answer: 94% (active)

Question: With `C=Cc1c(C)c(O)cc2c1-c1ccc(O)c(C)c1CC2` as the compound, how does the growth inhibition read?
Answer: 99% (active)

Question: Which growth inhibition does the source give for `C[n+]1c(-c2ccc(NC(=O)c3ccc(C(=O)Nc4ccc(-c5cn6ccccc6[n+]5C)cc4)cc3)cc2)cn2ccccc21` here?
Answer: 89% (active)

Question: For `CNC(=O)OCc1c(COC(=O)NC)c(C)n(-c2ccc(Cl)c(Cl)c2)c1C`, which growth inhibition is on record?
Answer: 94% (active)

Question: Which growth inhibition does the source give for `[O-]c1c2cc(-[n+]3c(-c4ccccc4)cc(-c4ccccc4)cc3-c3ccccc3)cc1COCCOCCOCCOCCOC2` here?
Answer: 77% (active)

Question: Which growth inhibition does the source give for `C[Si](C)(C)Cc1ccccc1C(=O)O` here?
Answer: 99% (active)
